# Measurements published in ChEMBL document CHEMBL1961873, “Compounds: GSK PKIS; Assays: Nanosyn kinase panel” (2012).
# Experiments:
# [1] = target: T1, Inhibitor of nuclear factor kappa-B kinase subunit epsilon (Homo sapiens) (UniProt Q14164); conditions: at 1 µM;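 note: reported values are averaged percent inhibition figures against human IKKε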
# T1 sequence (whole entry): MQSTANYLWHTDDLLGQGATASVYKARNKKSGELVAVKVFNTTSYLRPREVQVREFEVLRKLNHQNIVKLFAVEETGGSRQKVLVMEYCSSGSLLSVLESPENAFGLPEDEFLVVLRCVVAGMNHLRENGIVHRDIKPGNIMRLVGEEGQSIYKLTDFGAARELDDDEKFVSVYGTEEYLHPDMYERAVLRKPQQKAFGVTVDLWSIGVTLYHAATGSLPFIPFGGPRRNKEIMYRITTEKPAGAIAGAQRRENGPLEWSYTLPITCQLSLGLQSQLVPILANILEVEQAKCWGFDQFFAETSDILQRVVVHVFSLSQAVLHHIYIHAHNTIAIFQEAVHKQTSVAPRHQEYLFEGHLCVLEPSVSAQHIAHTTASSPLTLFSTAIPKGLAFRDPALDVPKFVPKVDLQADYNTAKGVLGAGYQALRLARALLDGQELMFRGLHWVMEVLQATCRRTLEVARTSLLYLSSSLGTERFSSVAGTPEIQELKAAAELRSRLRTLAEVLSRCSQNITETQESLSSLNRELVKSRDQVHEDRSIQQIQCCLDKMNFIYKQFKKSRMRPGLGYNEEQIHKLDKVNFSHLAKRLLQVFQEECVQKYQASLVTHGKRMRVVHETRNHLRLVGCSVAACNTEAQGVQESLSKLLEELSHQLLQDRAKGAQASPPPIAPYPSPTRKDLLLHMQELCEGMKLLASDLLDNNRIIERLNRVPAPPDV
# [2] = target: T2, Serine/threonine-protein kinase Nek1 (Homo sapiens) (UniProt Q96PY6); conditions: at 0.1 µM
# T2 sequence (whole entry): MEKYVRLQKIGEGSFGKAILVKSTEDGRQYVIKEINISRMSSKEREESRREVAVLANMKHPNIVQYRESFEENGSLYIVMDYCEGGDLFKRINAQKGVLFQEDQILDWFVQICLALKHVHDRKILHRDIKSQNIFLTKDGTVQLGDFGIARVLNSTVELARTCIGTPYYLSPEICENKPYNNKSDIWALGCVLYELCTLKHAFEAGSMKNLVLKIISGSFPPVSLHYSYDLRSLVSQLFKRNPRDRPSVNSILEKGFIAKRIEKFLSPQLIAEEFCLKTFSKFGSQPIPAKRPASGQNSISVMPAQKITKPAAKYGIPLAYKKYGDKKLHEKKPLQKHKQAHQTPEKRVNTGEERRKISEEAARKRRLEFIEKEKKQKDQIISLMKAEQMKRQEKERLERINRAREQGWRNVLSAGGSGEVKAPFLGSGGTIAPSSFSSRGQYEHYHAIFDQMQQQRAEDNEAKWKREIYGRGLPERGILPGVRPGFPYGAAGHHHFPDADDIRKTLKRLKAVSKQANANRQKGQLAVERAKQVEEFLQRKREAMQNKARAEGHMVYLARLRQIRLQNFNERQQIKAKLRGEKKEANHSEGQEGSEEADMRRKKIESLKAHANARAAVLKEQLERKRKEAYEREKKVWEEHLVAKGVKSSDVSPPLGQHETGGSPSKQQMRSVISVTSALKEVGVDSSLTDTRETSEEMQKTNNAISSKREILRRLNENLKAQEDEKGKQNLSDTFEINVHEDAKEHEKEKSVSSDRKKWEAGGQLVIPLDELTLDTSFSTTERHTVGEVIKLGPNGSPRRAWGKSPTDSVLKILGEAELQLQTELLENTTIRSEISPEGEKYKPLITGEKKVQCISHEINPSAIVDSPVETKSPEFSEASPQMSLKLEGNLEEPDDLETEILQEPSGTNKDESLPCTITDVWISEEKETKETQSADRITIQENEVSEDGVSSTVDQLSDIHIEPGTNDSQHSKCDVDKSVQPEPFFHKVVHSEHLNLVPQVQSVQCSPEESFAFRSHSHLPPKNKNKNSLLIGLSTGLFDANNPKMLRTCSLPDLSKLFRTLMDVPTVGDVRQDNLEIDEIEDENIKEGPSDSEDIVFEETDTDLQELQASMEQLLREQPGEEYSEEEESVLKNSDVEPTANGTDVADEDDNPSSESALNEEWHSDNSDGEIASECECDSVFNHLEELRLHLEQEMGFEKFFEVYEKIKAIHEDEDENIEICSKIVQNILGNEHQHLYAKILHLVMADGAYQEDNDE
# [3] = target: T2, Serine/threonine-protein kinase Nek1 (Homo sapiens); conditions: at 1 µM
# [4] = target: T3, Serine/threonine-protein kinase Nek2 (Homo sapiens) (UniProt P51955); conditions: at 0.1 µM
# T3 sequence (whole entry): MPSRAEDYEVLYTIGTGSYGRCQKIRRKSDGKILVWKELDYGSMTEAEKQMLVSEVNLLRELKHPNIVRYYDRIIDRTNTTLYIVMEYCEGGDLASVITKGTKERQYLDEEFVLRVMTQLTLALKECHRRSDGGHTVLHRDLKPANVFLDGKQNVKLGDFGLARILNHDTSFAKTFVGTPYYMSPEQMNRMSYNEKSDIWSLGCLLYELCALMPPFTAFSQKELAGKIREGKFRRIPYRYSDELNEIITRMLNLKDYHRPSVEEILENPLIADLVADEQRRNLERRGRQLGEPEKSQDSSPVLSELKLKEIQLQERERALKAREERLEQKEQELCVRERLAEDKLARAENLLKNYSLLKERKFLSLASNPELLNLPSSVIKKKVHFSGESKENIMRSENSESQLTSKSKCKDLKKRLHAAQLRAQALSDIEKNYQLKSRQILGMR
# [5] = target: T3, Serine/threonine-protein kinase Nek2 (Homo sapiens); conditions: at 1 µM
# [6] = target: Serine/threonine-protein kinase Nek6 (Homo sapiens) (UniProt Q9HC98); conditions: at 0.1 µM
# [7] = target: Serine/threonine-protein kinase Nek6 (Homo sapiens) (UniProt Q9HC98); conditions: at 1 µM
# [8] = target: Serine/threonine-protein kinase Nek7 (Homo sapiens) (UniProt Q8TDX7); conditions: at 0.1 µM
# [9] = target: Serine/threonine-protein kinase Nek7 (Homo sapiens) (UniProt Q8TDX7); conditions: at 1 µM
# [10] = target: T4, Serine/threonine-protein kinase Nek9 (Homo sapiens) (UniProt Q8TD19); conditions: at 0.1 µM
# T4 sequence (whole entry): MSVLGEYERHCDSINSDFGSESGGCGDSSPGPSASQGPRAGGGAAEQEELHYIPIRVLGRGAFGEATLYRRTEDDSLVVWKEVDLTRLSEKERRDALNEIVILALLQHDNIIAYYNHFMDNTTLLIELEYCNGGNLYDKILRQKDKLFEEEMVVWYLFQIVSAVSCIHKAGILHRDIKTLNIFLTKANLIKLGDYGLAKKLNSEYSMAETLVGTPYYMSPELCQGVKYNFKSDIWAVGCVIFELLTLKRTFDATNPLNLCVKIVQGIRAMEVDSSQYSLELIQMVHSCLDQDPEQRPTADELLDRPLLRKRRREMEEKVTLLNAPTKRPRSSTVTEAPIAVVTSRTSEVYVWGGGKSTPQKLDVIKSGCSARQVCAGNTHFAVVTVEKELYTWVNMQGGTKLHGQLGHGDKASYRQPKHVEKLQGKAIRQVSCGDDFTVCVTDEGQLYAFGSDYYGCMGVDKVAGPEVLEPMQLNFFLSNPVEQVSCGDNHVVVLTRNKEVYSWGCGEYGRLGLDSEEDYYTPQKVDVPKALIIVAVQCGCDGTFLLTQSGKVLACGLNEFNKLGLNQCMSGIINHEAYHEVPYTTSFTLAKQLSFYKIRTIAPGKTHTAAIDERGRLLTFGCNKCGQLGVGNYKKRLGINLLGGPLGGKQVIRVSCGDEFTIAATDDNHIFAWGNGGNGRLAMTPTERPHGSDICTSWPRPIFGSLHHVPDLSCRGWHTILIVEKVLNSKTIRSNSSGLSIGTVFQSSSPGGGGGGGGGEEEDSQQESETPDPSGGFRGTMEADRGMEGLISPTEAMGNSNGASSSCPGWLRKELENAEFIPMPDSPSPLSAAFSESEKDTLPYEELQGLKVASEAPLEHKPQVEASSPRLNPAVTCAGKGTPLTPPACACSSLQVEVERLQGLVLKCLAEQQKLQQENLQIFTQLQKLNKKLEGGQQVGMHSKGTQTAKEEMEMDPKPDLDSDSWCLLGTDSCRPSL
# [11] = target: T4, Serine/threonine-protein kinase Nek9 (Homo sapiens); conditions: at 1 µM
# [12] = target: Serine/threonine-protein kinase PLK1 (Homo sapiens) (UniProt P53350); conditions: at 0.1 µM
# [13] = target: Serine/threonine-protein kinase PLK1 (Homo sapiens) (UniProt P53350); conditions: at 1 µM
# [14] = target: T5, Dual specificity protein kinase TTK (Homo sapiens) (UniProt P33981); conditions: at 0.1 µM
# T5 sequence (whole entry): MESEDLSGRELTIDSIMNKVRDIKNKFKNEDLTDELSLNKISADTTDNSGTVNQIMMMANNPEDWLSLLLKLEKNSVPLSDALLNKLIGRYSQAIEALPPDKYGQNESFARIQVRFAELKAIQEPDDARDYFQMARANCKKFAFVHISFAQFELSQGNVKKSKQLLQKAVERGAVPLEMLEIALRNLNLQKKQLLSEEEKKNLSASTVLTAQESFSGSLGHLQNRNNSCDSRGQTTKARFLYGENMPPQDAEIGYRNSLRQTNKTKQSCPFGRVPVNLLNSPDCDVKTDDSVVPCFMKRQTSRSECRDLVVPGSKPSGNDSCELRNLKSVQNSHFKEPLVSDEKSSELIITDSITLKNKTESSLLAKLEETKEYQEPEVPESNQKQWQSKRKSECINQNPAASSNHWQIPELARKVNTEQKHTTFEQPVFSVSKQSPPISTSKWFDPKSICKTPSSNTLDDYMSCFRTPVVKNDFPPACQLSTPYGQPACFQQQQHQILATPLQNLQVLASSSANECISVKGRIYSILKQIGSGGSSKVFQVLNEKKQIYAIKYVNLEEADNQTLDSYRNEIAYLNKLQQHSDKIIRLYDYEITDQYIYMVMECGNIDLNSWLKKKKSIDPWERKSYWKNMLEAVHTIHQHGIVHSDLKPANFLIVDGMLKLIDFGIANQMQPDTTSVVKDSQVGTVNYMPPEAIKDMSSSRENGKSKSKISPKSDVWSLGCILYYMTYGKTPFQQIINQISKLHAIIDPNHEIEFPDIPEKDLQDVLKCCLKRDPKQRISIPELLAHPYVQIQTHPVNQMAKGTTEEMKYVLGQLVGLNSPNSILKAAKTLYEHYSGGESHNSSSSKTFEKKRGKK
# [15] = system: T6, Receptor-type tyrosine-protein kinase FLT3 (Homo sapiens), P36888 [D835Y]; conditions: at 1 µM
# T6 sequence (whole entry): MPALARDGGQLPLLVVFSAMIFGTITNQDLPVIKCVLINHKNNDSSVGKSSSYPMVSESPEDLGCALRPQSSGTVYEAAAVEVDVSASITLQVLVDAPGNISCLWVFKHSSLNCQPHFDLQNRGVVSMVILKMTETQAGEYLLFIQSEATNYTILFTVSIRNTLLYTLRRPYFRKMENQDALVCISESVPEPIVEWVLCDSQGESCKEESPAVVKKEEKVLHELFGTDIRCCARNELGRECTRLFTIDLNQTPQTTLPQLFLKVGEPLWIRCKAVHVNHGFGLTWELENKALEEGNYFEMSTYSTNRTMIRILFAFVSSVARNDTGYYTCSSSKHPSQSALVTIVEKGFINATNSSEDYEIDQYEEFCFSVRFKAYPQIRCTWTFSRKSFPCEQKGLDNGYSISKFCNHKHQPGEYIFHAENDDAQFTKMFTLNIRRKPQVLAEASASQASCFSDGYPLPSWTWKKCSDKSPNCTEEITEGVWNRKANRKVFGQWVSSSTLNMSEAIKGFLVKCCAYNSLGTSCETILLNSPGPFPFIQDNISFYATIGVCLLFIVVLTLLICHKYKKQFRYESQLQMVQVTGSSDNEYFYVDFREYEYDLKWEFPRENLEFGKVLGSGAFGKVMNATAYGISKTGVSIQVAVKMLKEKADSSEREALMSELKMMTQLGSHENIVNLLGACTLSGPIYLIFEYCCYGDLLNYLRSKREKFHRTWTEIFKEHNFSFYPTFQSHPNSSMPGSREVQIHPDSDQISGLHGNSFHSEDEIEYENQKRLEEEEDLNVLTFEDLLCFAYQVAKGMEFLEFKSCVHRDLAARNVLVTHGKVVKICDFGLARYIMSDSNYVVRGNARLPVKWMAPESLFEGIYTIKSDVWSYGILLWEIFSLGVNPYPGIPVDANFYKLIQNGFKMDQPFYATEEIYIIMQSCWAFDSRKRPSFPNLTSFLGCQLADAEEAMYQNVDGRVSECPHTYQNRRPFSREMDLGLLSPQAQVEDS
# [16] = target: Vascular endothelial growth factor receptor 3 (Homo sapiens) (UniProt P35916); conditions: at 0.1 µM
# [17] = target: Vascular endothelial growth factor receptor 3 (Homo sapiens) (UniProt P35916); conditions: at 1 µM
# [18] = target: Macrophage colony-stimulating factor 1 receptor (Homo sapiens) (UniProt P07333); conditions: at 0.1 µM
# [19] = target: Macrophage colony-stimulating factor 1 receptor (Homo sapiens) (UniProt P07333); conditions: at 1 µM
# [20] = target: Tyrosine-protein kinase Fyn (Homo sapiens) (UniProt P06241); conditions: at 0.1 µM
# Chain of Tyrosine-protein kinase Fyn (Homo sapiens) (P06241 2-537 limits assumed): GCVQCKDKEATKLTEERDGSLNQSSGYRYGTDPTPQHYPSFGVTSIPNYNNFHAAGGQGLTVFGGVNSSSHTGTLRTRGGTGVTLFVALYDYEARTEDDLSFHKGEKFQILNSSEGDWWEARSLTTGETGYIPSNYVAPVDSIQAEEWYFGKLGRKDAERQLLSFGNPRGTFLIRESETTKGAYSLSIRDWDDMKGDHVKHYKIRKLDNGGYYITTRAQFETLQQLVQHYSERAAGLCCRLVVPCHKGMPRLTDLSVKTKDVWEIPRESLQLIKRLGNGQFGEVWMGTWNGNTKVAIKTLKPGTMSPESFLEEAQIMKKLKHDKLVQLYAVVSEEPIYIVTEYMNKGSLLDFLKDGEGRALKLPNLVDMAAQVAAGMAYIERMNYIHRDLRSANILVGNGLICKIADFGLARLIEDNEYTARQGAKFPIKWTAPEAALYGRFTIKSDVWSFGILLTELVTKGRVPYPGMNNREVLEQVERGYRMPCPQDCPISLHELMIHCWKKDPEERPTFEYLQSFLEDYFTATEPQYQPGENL
# Chain of Serine/threonine-protein kinase Nek6 (Homo sapiens) (Q9HC98 whole entry): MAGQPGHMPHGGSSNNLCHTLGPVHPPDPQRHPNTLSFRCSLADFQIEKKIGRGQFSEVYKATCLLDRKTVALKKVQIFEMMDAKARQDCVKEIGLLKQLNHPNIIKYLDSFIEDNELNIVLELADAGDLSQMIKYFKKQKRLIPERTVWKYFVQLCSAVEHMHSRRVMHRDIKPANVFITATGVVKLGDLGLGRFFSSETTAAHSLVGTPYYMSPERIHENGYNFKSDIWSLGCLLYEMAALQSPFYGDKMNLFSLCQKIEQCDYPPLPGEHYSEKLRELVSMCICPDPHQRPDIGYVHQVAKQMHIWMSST
# Chain of Serine/threonine-protein kinase PLK1 (Homo sapiens) (P53350 whole entry): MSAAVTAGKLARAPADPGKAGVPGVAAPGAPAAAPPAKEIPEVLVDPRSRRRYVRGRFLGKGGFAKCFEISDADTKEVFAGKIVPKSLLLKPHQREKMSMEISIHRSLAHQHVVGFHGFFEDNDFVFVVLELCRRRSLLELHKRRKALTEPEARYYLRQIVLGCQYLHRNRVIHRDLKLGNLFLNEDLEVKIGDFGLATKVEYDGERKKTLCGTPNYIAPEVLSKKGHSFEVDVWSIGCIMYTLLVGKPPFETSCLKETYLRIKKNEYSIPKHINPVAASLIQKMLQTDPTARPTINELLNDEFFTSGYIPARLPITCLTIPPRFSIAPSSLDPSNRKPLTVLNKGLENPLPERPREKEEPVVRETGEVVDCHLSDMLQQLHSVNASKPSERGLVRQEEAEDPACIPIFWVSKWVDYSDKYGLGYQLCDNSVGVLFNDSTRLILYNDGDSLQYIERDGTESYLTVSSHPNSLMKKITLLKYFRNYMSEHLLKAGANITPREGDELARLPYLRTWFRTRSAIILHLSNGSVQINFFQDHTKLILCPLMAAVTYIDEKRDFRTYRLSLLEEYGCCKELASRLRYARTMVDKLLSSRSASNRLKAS
# Chain of Serine/threonine-protein kinase Nek7 (Homo sapiens) (Q8TDX7 whole entry, looked up): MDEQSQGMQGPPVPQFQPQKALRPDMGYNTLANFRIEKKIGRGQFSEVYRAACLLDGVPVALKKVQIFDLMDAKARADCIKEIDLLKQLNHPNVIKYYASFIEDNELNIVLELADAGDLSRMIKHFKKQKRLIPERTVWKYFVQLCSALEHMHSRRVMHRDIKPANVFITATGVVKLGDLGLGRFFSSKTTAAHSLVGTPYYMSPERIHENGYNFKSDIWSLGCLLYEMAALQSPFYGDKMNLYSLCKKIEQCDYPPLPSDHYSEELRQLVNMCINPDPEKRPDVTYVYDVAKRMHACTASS
# Chain of Vascular endothelial growth factor receptor 3 (Homo sapiens) (P35916 whole entry): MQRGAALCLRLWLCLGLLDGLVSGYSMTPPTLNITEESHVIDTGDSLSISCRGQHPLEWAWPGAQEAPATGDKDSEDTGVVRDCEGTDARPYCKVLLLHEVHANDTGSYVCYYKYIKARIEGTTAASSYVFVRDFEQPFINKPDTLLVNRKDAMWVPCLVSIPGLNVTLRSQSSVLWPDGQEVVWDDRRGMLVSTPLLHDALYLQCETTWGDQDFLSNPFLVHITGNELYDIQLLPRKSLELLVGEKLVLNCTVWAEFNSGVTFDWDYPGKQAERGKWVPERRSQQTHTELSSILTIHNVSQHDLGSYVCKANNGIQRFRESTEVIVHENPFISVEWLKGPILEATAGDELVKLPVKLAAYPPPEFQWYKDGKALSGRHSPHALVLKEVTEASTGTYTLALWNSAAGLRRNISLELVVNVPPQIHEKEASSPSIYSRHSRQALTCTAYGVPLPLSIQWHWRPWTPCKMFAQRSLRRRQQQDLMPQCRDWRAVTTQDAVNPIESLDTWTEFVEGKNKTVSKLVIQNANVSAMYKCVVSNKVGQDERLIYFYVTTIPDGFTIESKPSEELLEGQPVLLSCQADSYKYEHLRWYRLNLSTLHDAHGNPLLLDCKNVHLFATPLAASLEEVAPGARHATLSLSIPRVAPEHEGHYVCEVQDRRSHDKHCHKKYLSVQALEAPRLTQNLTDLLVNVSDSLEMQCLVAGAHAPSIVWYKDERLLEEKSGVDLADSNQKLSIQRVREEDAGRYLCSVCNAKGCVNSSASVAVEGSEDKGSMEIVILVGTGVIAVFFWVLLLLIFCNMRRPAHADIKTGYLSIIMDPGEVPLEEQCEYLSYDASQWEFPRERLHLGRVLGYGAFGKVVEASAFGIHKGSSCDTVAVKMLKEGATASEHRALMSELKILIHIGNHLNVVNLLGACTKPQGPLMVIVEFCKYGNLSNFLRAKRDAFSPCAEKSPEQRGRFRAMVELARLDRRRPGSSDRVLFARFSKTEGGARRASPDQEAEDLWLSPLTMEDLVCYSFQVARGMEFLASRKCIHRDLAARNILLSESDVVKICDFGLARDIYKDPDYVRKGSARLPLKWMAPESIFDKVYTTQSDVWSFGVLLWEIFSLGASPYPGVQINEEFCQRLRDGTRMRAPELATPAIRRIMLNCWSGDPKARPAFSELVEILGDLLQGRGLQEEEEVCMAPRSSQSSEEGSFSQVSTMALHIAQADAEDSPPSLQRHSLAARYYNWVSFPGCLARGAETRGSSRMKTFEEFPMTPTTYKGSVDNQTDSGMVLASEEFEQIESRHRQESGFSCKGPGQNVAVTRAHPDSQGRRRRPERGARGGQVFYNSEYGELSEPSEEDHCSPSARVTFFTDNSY
# Chain of Macrophage colony-stimulating factor 1 receptor (Homo sapiens) (P07333 whole entry): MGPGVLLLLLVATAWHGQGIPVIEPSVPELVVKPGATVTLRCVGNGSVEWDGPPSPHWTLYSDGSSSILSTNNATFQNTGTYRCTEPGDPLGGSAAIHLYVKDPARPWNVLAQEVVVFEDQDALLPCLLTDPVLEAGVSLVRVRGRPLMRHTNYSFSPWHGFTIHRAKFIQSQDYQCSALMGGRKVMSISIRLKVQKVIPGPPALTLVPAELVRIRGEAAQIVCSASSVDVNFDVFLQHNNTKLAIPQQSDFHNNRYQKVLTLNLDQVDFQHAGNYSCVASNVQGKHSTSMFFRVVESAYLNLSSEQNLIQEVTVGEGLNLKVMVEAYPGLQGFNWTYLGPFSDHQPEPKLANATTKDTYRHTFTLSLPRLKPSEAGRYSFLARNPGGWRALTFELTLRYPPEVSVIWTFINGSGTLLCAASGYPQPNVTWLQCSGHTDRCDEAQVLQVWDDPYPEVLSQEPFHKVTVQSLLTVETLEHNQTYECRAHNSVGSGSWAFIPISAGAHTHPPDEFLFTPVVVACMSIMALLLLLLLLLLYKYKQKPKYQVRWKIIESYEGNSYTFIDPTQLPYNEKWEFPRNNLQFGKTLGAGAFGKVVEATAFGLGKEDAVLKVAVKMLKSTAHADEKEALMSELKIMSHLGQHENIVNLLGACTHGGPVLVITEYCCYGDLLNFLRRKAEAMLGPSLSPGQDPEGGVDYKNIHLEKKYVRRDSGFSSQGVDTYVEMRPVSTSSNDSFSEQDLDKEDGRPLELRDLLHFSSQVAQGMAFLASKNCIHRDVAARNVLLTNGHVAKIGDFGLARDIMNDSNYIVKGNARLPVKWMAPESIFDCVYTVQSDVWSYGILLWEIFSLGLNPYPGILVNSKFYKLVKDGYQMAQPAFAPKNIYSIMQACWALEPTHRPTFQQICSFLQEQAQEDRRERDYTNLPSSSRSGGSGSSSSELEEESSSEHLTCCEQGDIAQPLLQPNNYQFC
Compound,inhibition [1] [%],inhibition [2] [%],inhibition [3] [%],inhibition [4] [%],inhibition [5] [%],inhibition [6] [%],inhibition [7] [%],inhibition [8] [%],inhibition [9] [%],inhibition [10] [%],inhibition [11] [%],inhibition [12] [%],inhibition [13] [%],inhibition [14] [%],inhibition [15] [%],inhibition [16] [%],inhibition [17] [%],inhibition [18] [%],inhibition [19] [%],inhibition [20] [%]
COc1ccc(CNC(=O)c2ccc(-c3cc(-c4nnc(C)o4)ccc3C)cc2)cc1,3.56,3.38,1.51,1.12,3.44,-0.69,4.26,1.72,-1.14,1.2,6.3,2.95,1.61,1.98,-2.55,-1.03,-1.53,1.47,0.46,0.71
CCN(CC)S(=O)(=O)c1ccc(OC)c(Nc2ncc(-c3ccccc3)o2)c1,1.73,-0.43,1.95,0.46,-0.71,1.9,1.12,-0.6,-0.03,2.38,1.83,0.06,0.24,2.04,69.9,30.9,85.5,42.4,84.8,6.94
COc1ccc(-c2cc(-c3c[nH]nc3-c3ccccn3)ccn2)cc1,9.71,2.15,3.74,5.8,4.88,2.87,4.34,2.27,3.19,7.56,9.65,3.67,4.38,13.4,1.61,5.28,4.26,6.09,5.24,3.23
COc1cc(Nc2nccc(Nc3ccc4c(C)n[nH]c4c3)n2)cc(OC)c1OC,12.9,1.89,7.77,0.97,0.41,-1.67,-0.68,3.64,2.17,0.16,5.56,2.28,4.34,2.57,87.2,78.8,106,79.3,94.1,44.9
